According to PubChem BioAssay (Tox21):
Results filed as inconclusive are left out. Activity calls are given as the source filed them. Unless noted, the call rests on the fitted dose curve; in most records, active means well fitted curve in the direction sought with a large enough effect in the repeat runs; inconclusive means weak or mixed curves; inactive means no such curve, though single readings can be large; an effect the other way counts as inactive or inconclusive.

Tests used:
[1] = qHTS assay for small molecule agonists of the p53 signaling pathway (AID 651631; calls by dose curve; further: nearly all actives have a fitted effect of over 15% in size)
In short: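 p53RE-bla HCT-116 cells; compounds 16 h, 37 °C; LiveBLAzer B/G FRET substrate 2 h RT; fluorescence intensity read-out, qHTS format.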

[2] = qHTS assay for small molecule agonists of the p53 signaling pathway - cell viability (AID 651633; calls by dose curve;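 further: p53RE-bla HCT reporter cells with a stable beta-lactamase p53 reporter; series mostly up to about 83 µM; nearly all actives have a fitted effect of over 30% in size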)
In short: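 p53RE-bla cells, seeded at 4,000 per well and rested 5 h at 37 C/5% CO2, received compounds in DMSO for 16 h at 37 C. CellTiter-Glo was then added, and luminescence was read after 30 min at room temperature to gauge cytotoxicity.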

[3] = qHTS assay for small molecules that induce genotoxicity in human embryonic kidney cells expressing luciferase-tagged ATAD5 - cell viability (AID 651634; calls by dose curve; further: nearly all actives have a fitted effect of over 25% in size)
In short: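 Live-cell protease activity (CellTiter-Fluor, fluorescence) indicates viability. HEK293T cells with luciferase-tagged ATAD5; 15.5 hr compound treatment at 37C.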

[4] = qHTS assay for small molecule disruptors of the mitochondrial membrane potential - cell viability (AID 720634; calls by dose curve;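 further: human HepG2 liver cancer cells; series mostly up to about 83 µM; nearly all actives have a fitted effect of over 20% in size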)
In short: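 Human hepatoma HepG2 cells were treated for 1 hr with test chemicals, then given m-MPI dye and CellTiter-Glo. Cell viability reflects luminescence proportional to cellular ATP.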

[5] = qHTS assay for small molecule disruptors of the mitochondrial membrane potential (AID 720635)
In short: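 HepG2 cells (2,000/well) attached overnight at 37C, then took compound for 1 hr at 37C, 5% CO2. Mito-MPS dye was added for 30 min; fluorescence was read at 490/535 nm (monomers) and 540/590 nm (aggregates).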

[6] = qHTS assay to test for compound auto fluorescence at 590 nm (red) in HepG2 cells (AID 720674)
In short: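 Rose Bengal sodium served as the red fluorophore standard. HepG2 monolayers (overnight attachment, MEM with 10% FBS) were exposed to test compounds for 1 hr at 37 C and read at Ex 540/Em 590 nm.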

[7] = qHTS assay to test for compound auto fluorescence at 535 nm (green) in HepG2 cells (AID 720675)
[8] = qHTS assay to test for compound auto fluorescence at 460 nm (blue) in HEK293 cells (AID 720678)
In short: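 After cell attachment (4-5 hr, 37C), compounds were pinned onto HEK293 monolayers in 10% dialyzed FBS medium. The blue channel (405/460 nm) was read following overnight culture. Equivalency was calculated against triamterene.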

[9] = qHTS assay to test for compound auto fluorescence at 590 nm (red) in HEK293 cells (AID 720679)
In short: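 Plates of HEK293 cells (10% dialyzed FBS) are treated with 23 nL compound or DMSO vehicle after a 4-5 hr attachment period, incubated overnight at 37C, and read for red fluorescence at 540/590nm.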

[10] = qHTS assay to test for compound auto fluorescence at 535 nm (green) in HEK293 cells (AID 720680)
[11] = qHTS assay to test for compound auto fluorescence at 460 nm (blue) in HEK293 cell free culture (AID 720681)
In short: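 Test compounds were pinned into cell-free culture medium (DMEM with 10% FBS) and fluorescence was read directly at Ex/Em 405/460 nm. Signals were expressed as fluorescence equivalents of triamterene, with DMSO vehicle as control.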

[12] = qHTS assay to test for compound auto fluorescence at 535 nm (green) in HEK293 cell free culture (AID 720682)
In short: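 Cell-free medium (DMEM, 10% FBS) receives compound or DMSO by pintool. Plate read directly at Ex 485/Em 535 nm. Signal converted to fluorescein equivalency.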

[13] = qHTS assay to test for compound auto fluorescence at 590 nm (red) in HEK293 cell free culture (AID 720683)
In short: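 Tox21 10K library compounds were pinned into cell-free DMEM with 10% FBS and fluorescence was read at excitation 540 nm. Activity is expressed as Rose Bengal sodium equivalency.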

[14] = qHTS assay to test for compound auto fluorescence at 590 nm (red) in HepG2 cell free culture (AID 720684)
In short: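 Red fluorescence (540 nm excitation, 590 nm emission) was measured after compound transfer into cell-free MEM supplemented with 10% FBS. Values are equivalencies against Rose Bengal sodium.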

[15] = qHTS assay to test for compound auto fluorescence at 460 nm (blue) in HepG2 cell free culture (AID 720685)
In short: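 Compound (23 nL) or DMSO pinned into cell-free MEM with 10% FBS; blue fluorescence read at 405/460 nm excitation/emission, expressed as auto-fluorescence equivalency to triamterene.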

[16] = qHTS assay to test for compound auto fluorescence at 535 nm (green) in HepG2 cell free culture (AID 720686)
[17] = qHTS assay to test for compound auto fluorescence at 460 nm (blue) in HepG2 cells (AID 720687)
In short: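 Cells (2,000/well in MEM with 10% FBS) attached overnight at 37 C, then were exposed to compound or DMSO for 1 hr at 37 C, 5% CO2. Fluorescence read at Ex/Em 405/460 nm, expressed as triamterene-equivalent signal.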

[18] = biological target: Glucocorticoid receptor (Homo sapiens) (UniProt P04150); assay: qHTS assay to identify small molecule agonists of the glucocorticoid receptor (GR) signaling pathway (AID 720691; active means well fitted activation curve with a large enough effect in the signal ratio in the repeat runs, not every such curve was filed as active; the % refers to the signal ratio)
Sequence of Glucocorticoid receptor (Homo sapiens) (P04150 whole entry, looked up): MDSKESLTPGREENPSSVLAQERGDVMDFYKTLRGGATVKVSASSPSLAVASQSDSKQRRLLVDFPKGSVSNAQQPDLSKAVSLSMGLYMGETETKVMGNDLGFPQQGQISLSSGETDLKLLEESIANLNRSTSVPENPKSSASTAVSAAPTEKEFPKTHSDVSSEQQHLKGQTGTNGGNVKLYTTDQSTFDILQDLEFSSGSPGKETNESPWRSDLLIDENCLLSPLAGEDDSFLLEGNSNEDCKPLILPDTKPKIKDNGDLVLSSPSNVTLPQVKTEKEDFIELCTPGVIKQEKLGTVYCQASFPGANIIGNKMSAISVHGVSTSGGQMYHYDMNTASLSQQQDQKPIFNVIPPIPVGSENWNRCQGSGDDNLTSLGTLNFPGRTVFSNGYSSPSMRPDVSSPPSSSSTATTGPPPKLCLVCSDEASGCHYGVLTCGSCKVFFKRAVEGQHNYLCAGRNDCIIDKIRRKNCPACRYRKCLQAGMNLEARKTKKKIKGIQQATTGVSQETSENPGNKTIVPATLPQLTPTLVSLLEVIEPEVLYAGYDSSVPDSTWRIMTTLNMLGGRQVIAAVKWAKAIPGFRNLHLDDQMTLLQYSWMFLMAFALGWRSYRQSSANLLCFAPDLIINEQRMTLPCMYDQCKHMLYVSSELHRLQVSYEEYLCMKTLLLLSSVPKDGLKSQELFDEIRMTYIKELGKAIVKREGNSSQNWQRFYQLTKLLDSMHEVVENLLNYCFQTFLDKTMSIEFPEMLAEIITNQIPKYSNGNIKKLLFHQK
In short: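 Beta-lactamase reporter activity, read as fluorescence intensity, was measured in GR-bla HeLa cells exposed to compounds for 18 h at 37 C and then loaded with LiveBLAzer B/G FRET substrate for 2 h at room temperature.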

[19] = biological target: Glucocorticoid receptor (Homo sapiens) (UniProt P04150); assay: qHTS assay to identify small molecule antagonists of the glucocorticoid receptor (GR) signaling pathway (AID 720692; active means well fitted inhibition curve with a large enough effect in the signal ratio in the repeat runs, not every such curve was filed as active; the % refers to the signal ratio)
In short: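 Fluorescence from cleaved LiveBLAzer B/G FRET substrate reports GRE-driven beta-lactamase in HeLa cells; compounds are tested against 5 nM dexamethasone (final) over 18 h at 37 C, substrate incubation 2 h at room temperature.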

[20] = qHTS assay for small molecules that induce genotoxicity in human embryonic kidney cells expressing luciferase-tagged ATAD5 (AID 651632); further: nearly all actives have a fitted effect of over 15% in size
In short: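 Genotoxicity read-out via ATAD5-luciferase: HEK293T cells, 16 hr compound incubation at 37C, Amplite detection.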
On the % scale 0 is the no-effect control and ±100 the full control effect.

O=c1c(O)c(O)c1=O
inactive: Potency [1] | outcome [2] | outcome [3] | outcome [4] | Potency [5] | outcome [6] | outcome [7] | outcome [8] | outcome [9] | outcome [10] | outcome [11] | outcome [12] | outcome [13] | outcome [14] | outcome [15] | outcome [16] | outcome [17] | Potency [18] | outcome [19]

C/C(Cl)=C/CCl
inactive: Potency [1] | Potency [20] | outcome [3] | outcome [4] | Potency [5] | outcome [6] | outcome [7] | outcome [8] | outcome [9] | outcome [10] | outcome [11] | outcome [12] | outcome [13] | outcome [14] | outcome [15] | outcome [16] | outcome [17]

Cc1ccc(S(=O)(=O)NC(=O)NN2CC3CCCC3C2)cc1 (centres undefined)
inactive: Potency [1] | outcome [2] | outcome [3] | outcome [4] | fluorescence, relative to Rose Bengal [6] 0.0207% [at 18.6 µM] | fluorescence, % of fluorescein control [7] 0.0063% [at 18.6 µM] | fluorescence, % of triamterene [8] -0.0452% [at 18.6 µM] | fluorescence, % of fluorescein [10] -0.0141% [at 18.6 µM] | fluorescence, % of fluorescent control [11] 0.0029% [at 18.6 µM] | activity change [12] -0.0097% [at 18.6 µM] | fluorescence, % of fluorescent control [13] 0.167% [at 18.6 µM] | fluorescence, % of Rose Bengal [14] 0.0439% [at 18.6 µM] | fluorescence, % of fluorescent control [15] -0.0187% [at 18.6 µM] | fluorescence, % of fluorescein control [16] -0.0072% [at 18.6 µM] | fluorescence, % of fluorescent control [17] -0.0447% [at 18.6 µM]

CCCCCCCCC1CO1 (centres undefined)
inactive: Potency [1] | outcome [2] | outcome [3] | outcome [4] | Potency [5] | outcome [6] | outcome [7] | outcome [8] | outcome [9] | outcome [10] | outcome [11] | outcome [12] | outcome [13] | outcome [14] | outcome [15] | outcome [16] | outcome [17] | Potency [18] | outcome [19]

CC(C)=CCC/C(C)=C\C#N
inactive: Potency [1] | Potency [20] | outcome [3] | outcome [4] | outcome [6] | outcome [7] | outcome [8] | outcome [9] | outcome [10] | outcome [11] | outcome [12] | outcome [13] | outcome [14] | outcome [15] | outcome [16] | outcome [17] | Potency [18]

Cc1ccccc1C#N
inactive: Potency [1] | Potency [20] | outcome [3] | outcome [4] | outcome [6] | outcome [7] | outcome [8] | outcome [10] | outcome [12] | outcome [13] | outcome [14] | outcome [15] | outcome [16] | outcome [17]

CC(C)(C)OC(=O)c1ccccc1C(=O)O
inactive: Potency [1] | Potency [20] | outcome [3] | Potency [5] | outcome [6] | outcome [7] | outcome [8] | outcome [9] | outcome [10] | outcome [11] | outcome [12] | outcome [13] | outcome [14] | outcome [15] | outcome [16] | outcome [17]

COC(=O)c1ccccc1Cl
inactive: Potency [1] | Potency [20] | outcome [3] | outcome [4] | outcome [6] | outcome [7] | outcome [8] | outcome [10] | outcome [11] | outcome [12] | outcome [13] | outcome [14] | outcome [15] | outcome [16] | outcome [17] | Potency [18] | outcome [19]

O=C[C@@H](O)[C@H](O)[C@H](O)CO
inactive: Potency [1] | outcome [2] | outcome [3] | outcome [4] | outcome [6] | outcome [7] | outcome [8] | outcome [9] | outcome [10] | outcome [11] | outcome [12] | outcome [13] | outcome [14] | outcome [15] | outcome [16] | outcome [17]

CCCCCC(=O)CC
inactive: Potency [1] | Potency [20] | outcome [3] | outcome [6] | outcome [7] | outcome [8] | outcome [10] | outcome [11] | outcome [12] | outcome [13] | outcome [14] | outcome [15] | outcome [16] | outcome [17]
